Results reported in PubChem BioAssay AID1159580 (chemical genetic matrix, 2015).
Values joined by “and” are separate entries in the source; they are usually repeats but may differ in a detail not shown here. Identical values can stand only once. Among all 5,500 compounds or so, about 2,000 (36%) were called active. Inconclusive results (about 18%) are left out. No stated cut-off is given here; in the data, active means normalized growth mostly below about 0.91 (no sharp cut-off); inconclusive means no clear call, values can overlap the other calls; inactive means mostly above about 0.92. The list shows a part of the results.

Assay: chemical genetic growth profiling, strain panel (AID 1159580);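 further: tested at 20 µM; growth read once vehicle control cultures reached saturation at 30 °C; 1 = growth at the plate median or of vehicle wells; lower values mean less growth of the strain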
Conditions: S. cerevisiae deletion strains, growth OD

Measured: normalized growth

C/C=C1\[C@H]2C=C(C)C[C@]1(N)c1ccc(=O)[nH]c1C2
inactive: locus YAL013W, strain DEP1, hits give low values 1.01 | locus YAL021C, strain ccr4, hits give low values 1 | locus YAL026C, strain drs2, hits give low values 1.03 | locus YAL030W, strain snc1, hits give low values 1.02 | locus YBL061C, strain skt5, hits give low values 1.01 | locus YBR009C, strain hhf1, hits give low values 1.03 | locus YBR021W, strain FUR4, hits give low values 1.01 | locus YBR023C, strain chs3, hits give low values 1.02 | locus YBR171W, strain sec66, hits give low values 1.03 | locus YBR229C, strain ROT2, hits give low values 1.01 | locus YBR231C, strain swc5, hits give low values 1.02 | locus YBR279W, strain paf1, hits give low values 1.02 | locus YCL011C, strain gbp2, hits give low values 1.02 | locus YCL016C, strain dcc1, hits give low values 1.01 | locus YCL029C, strain bik1, hits give low values 1.02 | locus YCL061C, strain MRC1, hits give low values 1.02 | locus YCL069W, strain vba3, hits give low values 1.02 | locus YCR088W, strain abp1, hits give low values 1.02 | locus YDL005C, strain med2, hits give low values 1.04 | locus YDL035C, strain GPR1, hits give low values 1.01 | locus YDL040C, strain nat1, hits give low values 1.01 | locus YDL074C, strain BRE1, hits give low values 1.01 | locus YDL101C, strain DUN1, hits give low values 1.01 | locus YDL134C, strain PPH21, hits give low values 1.01 | locus YDL185W, strain tfp1, hits give low values 1.02 | locus YDL192W, strain arf1, hits give low values 1.02 | locus YDR001C, strain nth1, hits give low values 1.01 | locus YDR069C, strain doa4, hits give low values 1.03 | locus YDR101C, strain arx1, hits give low values 1 | locus YDR137W, strain rgp1, hits give low values 1.01 | locus YDR150W, strain NUM1, hits give low values 1.02 | locus YDR159W, strain sac3, hits give low values 1.03 | locus YDR162C, strain NBP2, hits give low values 1.02 | locus YDR195W, strain ref2 0.989 | locus YDR297W, strain sur2, hits give low values 1.01 | locus YDR318W, strain mcm21, hits give low values 1.02 | locus YDR334W, strain swr1, hits give low values 1.03 | locus YDR335W, strain msn5, hits give low values 1.02 | locus YDR388W, hits give low values 1.01 | locus YDR392W, strain spt3, hits give low values 0.966 | locus YDR502C, strain sam2, hits give low values 1.01 | locus YEL003W, strain gim4, hits give low values 1.03 | locus YEL037C, strain rad23, hits give low values 1.02 | locus YEL061C, strain CIN8 (second series), hits give low values 1.03 | locus YEL061C, strain CIN8, hits give low values 1.01 | locus YER015W, strain faa2, hits give low values 1.02 | locus YER016W, strain bim1, hits give low values 1.03 | locus YER110C, hits give low values 1.01 | locus YER111C, strain swi4, hits give low values 1.03 | locus YER155C, strain BEM2 (second series), hits give low values 1.04 | locus YER155C, strain BEM2, hits give low values 1 | locus YER167W, strain BCK2, hits give low values 1.02 | locus YFR010W, strain ubp6, hits give low values 1.03 | locus YGL078C, strain dbp3, hits give low values 1.01 | locus YGL086W, strain mad1, hits give low values 1.01 | locus YGL167C, strain pmr1, hits give low values 1.02 | locus YGL173C, strain kem1, hits give low values 1.04 | locus YGL227W, strain vid30, hits give low values 1.03 | locus YGL240W, strain doc1, hits give low values 1.04 | locus YGL248W, strain PDE1, hits give low values 1.01 | locus YGL253W, strain hxk2, hits give low values 1.02 | locus YGR078C, strain PAC10, hits give low values 1.01 | locus YGR135W, strain pre9, hits give low values 1 | locus YGR229C, strain SMI1, hits give low values 1.01 | locus YGR252W, strain gcn5, hits give low values 1.01 | locus YHR013C, strain ard1, hits give low values 1.02 | locus YHR027C, strain rpn1, hits give low values 1.03 | locus YHR030C, strain SLT2, hits give low values 1 and 1.02 | locus YHR079C, strain IRE1 (second series), hits give low values 1.01 | locus YHR079C, strain IRE1, hits give low values 1.01 | locus YHR094C, strain hxt1, hits give low values 1.01 | locus YHR129C, strain ARP1, hits give low values 1 | locus YHR142W, strain chs7, hits give low values 0.992 | locus YHR200W, strain rpn10, hits give low values 1.02 | locus YIL066C, strain RNR3, hits give low values 1.02 | locus YIL073C, strain SPO22, hits give low values 1.08 | locus YIL125W, strain kgd1, hits give low values 1.02 | locus YIR030C, strain dcg1, hits give low values 1.01 | locus YJL092W, strain hpr5, hits give low values 1.03 | locus YJL095W, strain BCK1 (second series), hits give low values 1.01 | locus YJL095W, strain BCK1, hits give low values 0.989 and 0.995 | locus YJL115W, strain asf1, hits give low values 1.02 | locus YJL129C, strain trk1, hits give low values 1.02 | locus YJL134W, strain LCB3, hits give low values 1.01 | locus YJL154C, strain vps35, hits give low values 1.02 | locus YJL164C, strain tpk1, hits give low values 1.01 | locus YJL166W, strain qcr8, hits give low values 1.02 | locus YJL168C, strain set2, hits give low values 1.01 | locus YJL187C, strain SWE1 (second series), hits give low values 1 | locus YJL187C, strain SWE1, hits give low values 1.02 | locus YJR043C, strain POL32, hits give low values 1.01 | locus YJR066W, strain TOR1, hits give low values 0.96
